For 10 compounds, composite z-score results are on record in PubChem BioAssay.

The target in this test is Carbonic anhydrase 2 (Homo sapiens) (UniProt P00918). The experiment in a line: compounds binding carbonic anhydrase 2 – biochemical, small-molecule microarray, Alexa647-labelled CAII, profiling panel (AID 1122). The note with it: CAII-A647 binding fluorescence, higher = more signal.
Take `CC[C@H]1C2=C3C(CC[C@H]4C(OCc5ccc(F)cc5C(F)(F)F)OC[C@](C)([C@@H]34)N(C(=O)OC(C)(C)C)C2)C(COC)C1COC` (stereo not given in full): the composite z-score worked out at 0.687.

`CC(C)N1C(=O)C[C@@](C(=O)NCCCN(C)C)(c2ccc([N+](=O)[O-])cc2)[C@H]1c1ccc(CO)cc1`: the composite z-score is 0.573.

Regarding `NC(=O)NCC#Cc1ccc2c(c1)[C@]1(C(=O)N2)[C@H](C(=O)NC[C@H](O)c2ccccc2)[C@H]2C(=O)O[C@H](c3ccccc3)[C@H](c3ccccc3)N2[C@@H]1c1ccc(OCCO)cc1`, the composite z-score turned out to be 0.377.

`Cc1ccccc1C(O)C1C=CC2C(=O)N(C)C(=O)C2N1N(c1ccccc1)c1ccccc1` (stereo not given) yielded a composite z-score of 0.833.

Consider `C=CCC(OC(C)=O)[C@@H]1[C@@H](N(Cc2cc3ccccc3o2)C(=O)c2ccc(C)cc2)c2cc(OCCCO)ccc2N1C(=O)Cc1ccc(OC)cc1` (stereo not given in full), for which the composite z-score was -0.119.

`COC(=O)C1=CC(CCCO)=CC(C2CC2)N(C)C=C1C(=O)OC` (stereo not given): the composite z-score was found to be 0.97.

Compound `COc1cc2c(cc1OC)CN(C(=O)[C@@H]1[C@H]3C(=O)O[C@H](c4ccccc4)[C@H](c4ccccc4)N3[C@H](c3ccc(OCCO)cc3)[C@@]13C(=O)Nc1ccc(C#CC4(O)CCCCCC4)cc13)CC2` had a composite z-score of 0.543.

Turning to `COc1cc(OC)c(C(O)C2C=CC3C(=O)N(c4ccccc4)C(=O)C3N2Nc2ccccc2)cc1Br` (stereo not given), the composite z-score was determined as 0.457.

As for `COc1ccc([Si](C)(C)[C@@H]2[C@@H](CC(=O)N(CCO)Cc3ccccc3)O[C@]3(C(=O)N(Cc4cccc(N5C(=O)c6cccc7cccc5c67)c4)c4ccccc43)[C@H]2C)cc1`, the composite z-score is -0.199.

As to `COC(=O)c1c2oc(c1C(=O)OC)C(=O)N(C)Cc1cn(nn1)C[C@H](Cc1ccccc1)NC(=O)N[C@H](CO)CC2`, the composite z-score was -0.41.
